Experimental data as given in PubChem BioAssay AID1159580 (chemical genetic matrix, 2015).
“And” between values parts separate entries of the source, which are not always exact repeats. Equal values may be shown once. Hit rate of the full screen: of about 5,500 compounds, about 2,000 (36%) were called active. Not shown: some 18% with an inconclusive outcome. Cut-off read from the data, not from the text of the source: active = normalized growth mostly below about 0.91 (no sharp cut-off); inconclusive = no clear call, values can overlap the other calls; inactive = mostly above about 0.92. The list shows a part of the results.

Test: chemical genetic growth profiling, strain panel (AID 1159580);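 note: tested at 20 µM; growth read once vehicle control cultures reached saturation at 30 °C; 1 = growth at the plate median or of vehicle wells; lower values mean less growth of the strain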
Conditions: S. cerevisiae deletion strains, growth OD

Measured: normalized growth

CN1CCN(CCC=C2c3ccccc3Sc3ccc(S(=O)(=O)N(C)C)cc32)CC1
inactive: locus YAL013W, strain DEP1, active compounds read low 1.01 | locus YAL021C, strain ccr4, active compounds read low 0.987 | locus YAL030W, strain snc1, active compounds read low 0.991 | locus YBL061C, strain skt5, active compounds read low 0.973 | locus YBR009C, strain hhf1, active compounds read low 0.931 | locus YBR021W, strain FUR4, active compounds read low 0.978 | locus YBR023C, strain chs3, active compounds read low 0.919 | locus YBR171W, strain sec66, active compounds read low 1.01 | locus YBR229C, strain ROT2, active compounds read low 1.01 | locus YBR231C, strain swc5, active compounds read low 0.945 | locus YBR279W, strain paf1, active compounds read low 0.964 | locus YCL011C, strain gbp2, active compounds read low 1.01 | locus YCL016C, strain dcc1, active compounds read low 0.971 | locus YCL029C, strain bik1, active compounds read low 0.978 | locus YCL061C, strain MRC1, active compounds read low 0.953 | locus YCL069W, strain vba3, active compounds read low 0.971 | locus YCR088W, strain abp1, active compounds read low 1.01 | locus YDL005C, strain med2, active compounds read low 0.996 | locus YDL035C, strain GPR1, active compounds read low 1 | locus YDL040C, strain nat1, active compounds read low 0.993 | locus YDL074C, strain BRE1, active compounds read low 0.989 | locus YDL101C, strain DUN1, active compounds read low 1 | locus YDL134C, strain PPH21, active compounds read low 1 | locus YDL185W, strain tfp1, active compounds read low 0.989 | locus YDL192W, strain arf1, active compounds read low 0.991 | locus YDR001C, strain nth1, active compounds read low 1.01 | locus YDR069C, strain doa4, active compounds read low 1 | locus YDR101C, strain arx1, active compounds read low 0.95 | locus YDR150W, strain NUM1, active compounds read low 1.02 | locus YDR159W, strain sac3, active compounds read low 0.936 | locus YDR162C, strain NBP2, active compounds read low 1 | locus YDR195W, strain ref2 1.1 | locus YDR297W, strain sur2, active compounds read low 0.975 | locus YDR334W, strain swr1, active compounds read low 1.01 | locus YDR335W, strain msn5, active compounds read low 0.953 | locus YDR502C, strain sam2, active compounds read low 0.931 | locus YEL003W, strain gim4, active compounds read low 1.01 | locus YEL037C, strain rad23, active compounds read low 1 | locus YEL061C, strain CIN8 (second series), active compounds read low 0.998 | locus YEL061C, strain CIN8, active compounds read low 1.02 | locus YER015W, strain faa2, active compounds read low 0.985 | locus YER016W, strain bim1, active compounds read low 0.992 | locus YER110C, active compounds read low 0.977 | locus YER111C, strain swi4, active compounds read low 0.988 | locus YER155C, strain BEM2, active compounds read low 0.999 | locus YER167W, strain BCK2, active compounds read low 1 | locus YFR010W, strain ubp6, active compounds read low 0.965 | locus YGL078C, strain dbp3, active compounds read low 0.996 | locus YGL086W, strain mad1, active compounds read low 0.946 | locus YGL167C, strain pmr1, active compounds read low 1.01 | locus YGL173C, strain kem1, active compounds read low 0.969 | locus YGL227W, strain vid30, active compounds read low 1.02 | locus YGL240W, strain doc1, active compounds read low 0.921 | locus YGL248W, strain PDE1, active compounds read low 1 | locus YGR135W, strain pre9, active compounds read low 0.904 | locus YHR013C, strain ard1, active compounds read low 0.944 | locus YHR027C, strain rpn1, active compounds read low 0.99 | locus YHR030C, strain SLT2, active compounds read low 1.01 and 0.981 | locus YHR079C, strain IRE1 (second series), active compounds read low 0.933 | locus YHR079C, strain IRE1, active compounds read low 0.98 | locus YHR094C, strain hxt1, active compounds read low 0.972 | locus YHR129C, strain ARP1, active compounds read low 1.01 | locus YHR200W, strain rpn10, active compounds read low 0.96 | locus YIL066C, strain RNR3, active compounds read low 1.01 | locus YIL073C, strain SPO22, active compounds read low 1.02 | locus YIL125W, strain kgd1, active compounds read low 0.997 | locus YIR030C, strain dcg1, active compounds read low 0.98 | locus YJL092W, strain hpr5, active compounds read low 0.977 | locus YJL095W, strain BCK1 (second series), active compounds read low 0.973 | locus YJL095W, strain BCK1, active compounds read low 0.992 and 0.978 | locus YJL115W, strain asf1, active compounds read low 1 | locus YJL129C, strain trk1, active compounds read low 1.03 | locus YJL134W, strain LCB3, active compounds read low 1.01 | locus YJL154C, strain vps35, active compounds read low 1.01 | locus YJL164C, strain tpk1, active compounds read low 0.972 | locus YJL166W, strain qcr8, active compounds read low 0.979 | locus YJL168C, strain set2, active compounds read low 0.971 | locus YJL187C, strain SWE1 (second series), active compounds read low 1.01 | locus YJL187C, strain SWE1, active compounds read low 0.994
active: locus YAL026C, strain drs2, active compounds read low 0.767 | locus YDR137W, strain rgp1, active compounds read low 1.23 [resistant] | locus YDR318W, strain mcm21, active compounds read low 0.911 | locus YDR388W, active compounds read low 0.922 | locus YDR392W, strain spt3, active compounds read low 0.456 | locus YER155C, strain BEM2 (second series), active compounds read low 0.681 | locus YGL253W, strain hxk2, active compounds read low 0.889 | locus YGR252W, strain gcn5, active compounds read low 0.711 | locus YHR142W, strain chs7, active compounds read low 0.86
